# In paper PMC7862700, “An all-to-all approach to the identification of sequence-specific readers for epigenetic DNA modifications on cytosine”:
# Key:
# Experiment in all cases: DAPPL (digital affinity profiling via proximity ligation, sequencing); 10 mM Tris-HCl pH 7.5, 50 mM NaCl, 1 mM DTT, 4% glycerol, room temperature, 30 min; GST-TFs on glutathione beads, 16-mer random dsDNA library, 0.1% formaldehyde crosslink after washing; high values mean tight binding
# FEV = molecular target: T1, FEV (Homo sapiens, UniProt Q99581 1-238); details: protein: recombinant; tags: N-terminal GST; dsDNA, one strand shown
# T1 sequence: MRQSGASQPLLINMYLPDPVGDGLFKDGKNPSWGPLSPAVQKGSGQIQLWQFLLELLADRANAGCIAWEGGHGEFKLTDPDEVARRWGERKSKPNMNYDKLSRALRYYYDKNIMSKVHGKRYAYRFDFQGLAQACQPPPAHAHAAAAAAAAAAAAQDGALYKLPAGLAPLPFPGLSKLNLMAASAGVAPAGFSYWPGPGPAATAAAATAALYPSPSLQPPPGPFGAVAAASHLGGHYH
# How it was run: (§1)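 Binding signal is each hexamer's read frequency for a factor divided by its frequency in the tag-only sample. The factors were GST-fused human transcription factors from yeast, captured on glutathione beads, DNA-barcoded and pooled with that sample. Pools were incubated with 200 nmole of a random double-stranded 16-mer DNA library in Tris/NaCl/DTT/glycerol buffer at room temperature for 30 min, then washed, crosslinked with 0.1% formaldehyde, proximity-ligated with BsaI/T4 ligase (1 h, 37 °C), PCR-amplified and sequenced on an Illumina NextSeq500.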
# ETV5 = ETV5 (Homo sapiens, UniProt P41161 1-510); details: protein: recombinant; tags: N-terminal GST; dsDNA, one strand shown
# Sequence of ETV5 (P41161 whole entry): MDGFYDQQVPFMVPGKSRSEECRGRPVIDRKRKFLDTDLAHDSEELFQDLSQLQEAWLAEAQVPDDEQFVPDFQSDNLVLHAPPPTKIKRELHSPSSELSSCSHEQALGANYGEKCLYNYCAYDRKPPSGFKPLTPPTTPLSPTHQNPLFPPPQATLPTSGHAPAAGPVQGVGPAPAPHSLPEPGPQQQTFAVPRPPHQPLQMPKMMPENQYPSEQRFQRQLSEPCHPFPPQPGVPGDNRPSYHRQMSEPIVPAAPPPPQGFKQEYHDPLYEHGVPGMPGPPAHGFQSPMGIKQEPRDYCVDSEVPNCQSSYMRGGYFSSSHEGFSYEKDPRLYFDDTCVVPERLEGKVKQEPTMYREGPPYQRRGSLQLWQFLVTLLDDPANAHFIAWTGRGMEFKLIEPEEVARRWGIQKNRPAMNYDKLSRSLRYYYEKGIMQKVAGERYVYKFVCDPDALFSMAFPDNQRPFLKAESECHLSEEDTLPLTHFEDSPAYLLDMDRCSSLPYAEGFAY
# How it was run: as §1
# HSF1 = HSF1 (Homo sapiens, UniProt Q00613 1-529); details: protein: recombinant; tags: N-terminal GST; chain copies: 3; dsDNA, one strand shown
# Sequence of HSF1 (Q00613 whole entry): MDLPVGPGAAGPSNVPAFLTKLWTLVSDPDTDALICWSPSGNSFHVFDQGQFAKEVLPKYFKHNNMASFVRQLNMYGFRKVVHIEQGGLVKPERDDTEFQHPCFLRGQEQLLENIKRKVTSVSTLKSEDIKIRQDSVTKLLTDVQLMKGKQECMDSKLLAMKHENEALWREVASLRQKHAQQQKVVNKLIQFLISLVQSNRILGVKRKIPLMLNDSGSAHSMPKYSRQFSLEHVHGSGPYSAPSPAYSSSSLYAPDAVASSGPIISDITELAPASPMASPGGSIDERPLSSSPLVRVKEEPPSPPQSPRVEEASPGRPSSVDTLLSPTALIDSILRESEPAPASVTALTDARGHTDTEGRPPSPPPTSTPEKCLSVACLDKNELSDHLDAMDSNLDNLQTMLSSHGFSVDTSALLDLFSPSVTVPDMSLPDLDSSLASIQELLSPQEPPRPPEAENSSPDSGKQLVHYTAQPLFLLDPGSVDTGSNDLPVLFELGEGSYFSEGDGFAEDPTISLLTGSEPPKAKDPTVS
# How it was run: as §1
# SPIC = molecular target: T2, SPIC (Homo sapiens, UniProt Q8N5J4 1-248); details: protein: recombinant; tags: N-terminal GST; dsDNA, one strand shown
# T2 sequence: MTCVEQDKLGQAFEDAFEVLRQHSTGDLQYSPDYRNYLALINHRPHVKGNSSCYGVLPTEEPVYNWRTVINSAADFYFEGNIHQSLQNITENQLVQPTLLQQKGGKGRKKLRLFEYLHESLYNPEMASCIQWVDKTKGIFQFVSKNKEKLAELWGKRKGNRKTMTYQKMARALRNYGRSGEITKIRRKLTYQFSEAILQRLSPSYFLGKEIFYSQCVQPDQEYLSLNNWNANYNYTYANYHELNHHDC
# How it was run: as §1
# ELF4 = ELF4 (Homo sapiens, UniProt Q99607 1-663); details: protein: recombinant; tags: N-terminal GST; dsDNA, one strand shown
# Sequence of ELF4 (Q99607 whole entry): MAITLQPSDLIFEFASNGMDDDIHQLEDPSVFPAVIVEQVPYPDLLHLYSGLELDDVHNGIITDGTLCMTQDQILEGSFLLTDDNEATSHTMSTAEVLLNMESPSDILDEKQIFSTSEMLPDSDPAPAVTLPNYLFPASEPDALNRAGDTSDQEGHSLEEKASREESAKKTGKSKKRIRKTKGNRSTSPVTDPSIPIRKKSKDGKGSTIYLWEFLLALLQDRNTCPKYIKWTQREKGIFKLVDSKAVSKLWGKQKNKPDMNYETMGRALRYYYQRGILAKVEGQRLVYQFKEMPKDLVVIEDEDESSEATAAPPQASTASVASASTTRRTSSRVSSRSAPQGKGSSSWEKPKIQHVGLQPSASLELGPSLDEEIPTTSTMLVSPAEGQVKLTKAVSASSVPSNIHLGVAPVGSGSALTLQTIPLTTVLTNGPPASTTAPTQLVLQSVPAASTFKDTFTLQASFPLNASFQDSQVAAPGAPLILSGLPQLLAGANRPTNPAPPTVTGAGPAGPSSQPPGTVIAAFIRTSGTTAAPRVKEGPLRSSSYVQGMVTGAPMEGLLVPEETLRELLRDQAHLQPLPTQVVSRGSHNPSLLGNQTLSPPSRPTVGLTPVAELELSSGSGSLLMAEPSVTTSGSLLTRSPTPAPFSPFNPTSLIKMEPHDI
# How it was run: as §1
# ELK4 = molecular target: T3, ELK4 (Homo sapiens, UniProt P28324-2 1-405); details: protein: recombinant; tags: N-terminal GST; dsDNA, one strand shown
# T3 sequence: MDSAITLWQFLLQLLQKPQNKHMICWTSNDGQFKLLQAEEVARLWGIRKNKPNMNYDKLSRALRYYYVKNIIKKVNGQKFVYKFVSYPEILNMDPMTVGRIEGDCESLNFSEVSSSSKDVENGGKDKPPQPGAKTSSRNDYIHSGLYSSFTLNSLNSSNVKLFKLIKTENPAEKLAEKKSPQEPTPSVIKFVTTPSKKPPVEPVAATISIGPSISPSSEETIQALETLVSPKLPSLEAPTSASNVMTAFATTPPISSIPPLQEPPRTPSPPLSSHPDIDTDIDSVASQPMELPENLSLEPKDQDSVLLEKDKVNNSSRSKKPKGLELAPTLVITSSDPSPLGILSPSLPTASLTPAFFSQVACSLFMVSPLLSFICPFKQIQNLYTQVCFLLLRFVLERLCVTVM
# How it was run: as §1
# ETV2 = molecular target: T4, ETV2 (Homo sapiens, UniProt O00321 1-342); details: protein: recombinant; tags: N-terminal GST; dsDNA, one strand shown
# T4 sequence: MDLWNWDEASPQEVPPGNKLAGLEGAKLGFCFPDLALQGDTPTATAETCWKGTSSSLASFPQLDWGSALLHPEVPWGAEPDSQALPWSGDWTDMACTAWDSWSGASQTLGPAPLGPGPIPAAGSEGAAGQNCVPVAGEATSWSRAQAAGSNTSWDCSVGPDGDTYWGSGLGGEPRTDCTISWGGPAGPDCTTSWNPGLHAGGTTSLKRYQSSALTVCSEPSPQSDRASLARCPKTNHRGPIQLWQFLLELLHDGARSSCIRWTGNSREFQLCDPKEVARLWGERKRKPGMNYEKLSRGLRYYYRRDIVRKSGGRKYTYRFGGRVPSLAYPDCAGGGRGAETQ
# How it was run: as §1
# ELF3 = molecular target: T5, ELF3 (Homo sapiens, UniProt P78545 1-371); details: protein: recombinant; tags: N-terminal GST; dsDNA, one strand shown
# T5 sequence: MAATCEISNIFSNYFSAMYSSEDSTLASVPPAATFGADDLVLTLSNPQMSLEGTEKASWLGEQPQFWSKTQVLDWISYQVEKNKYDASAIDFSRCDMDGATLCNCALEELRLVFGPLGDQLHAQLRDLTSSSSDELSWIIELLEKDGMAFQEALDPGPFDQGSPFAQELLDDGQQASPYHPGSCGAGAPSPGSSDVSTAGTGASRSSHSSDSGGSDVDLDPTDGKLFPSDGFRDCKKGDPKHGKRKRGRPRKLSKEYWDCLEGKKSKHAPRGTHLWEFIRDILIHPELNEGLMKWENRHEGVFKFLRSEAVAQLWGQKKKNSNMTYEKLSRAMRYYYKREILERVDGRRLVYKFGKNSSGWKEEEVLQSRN
# How it was run: as §1
# CRX = CRX (Homo sapiens, UniProt O43186 1-299); details: protein: recombinant; tags: N-terminal GST; dsDNA, one strand shown
# Sequence of CRX (O43186 whole entry): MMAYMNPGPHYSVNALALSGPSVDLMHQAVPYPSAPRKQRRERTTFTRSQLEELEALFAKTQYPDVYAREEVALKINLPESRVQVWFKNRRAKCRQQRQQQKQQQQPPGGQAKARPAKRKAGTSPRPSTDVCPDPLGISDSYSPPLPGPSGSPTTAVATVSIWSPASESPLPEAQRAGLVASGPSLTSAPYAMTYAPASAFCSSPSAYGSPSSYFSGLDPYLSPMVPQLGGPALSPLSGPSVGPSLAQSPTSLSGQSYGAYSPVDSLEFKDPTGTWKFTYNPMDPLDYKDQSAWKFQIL
# How it was run: as §1
# ETV1 = ETV1 (Homo sapiens, UniProt P50549 1-477); details: protein: recombinant; tags: N-terminal GST; dsDNA, one strand shown
# Sequence of ETV1 (P50549 whole entry): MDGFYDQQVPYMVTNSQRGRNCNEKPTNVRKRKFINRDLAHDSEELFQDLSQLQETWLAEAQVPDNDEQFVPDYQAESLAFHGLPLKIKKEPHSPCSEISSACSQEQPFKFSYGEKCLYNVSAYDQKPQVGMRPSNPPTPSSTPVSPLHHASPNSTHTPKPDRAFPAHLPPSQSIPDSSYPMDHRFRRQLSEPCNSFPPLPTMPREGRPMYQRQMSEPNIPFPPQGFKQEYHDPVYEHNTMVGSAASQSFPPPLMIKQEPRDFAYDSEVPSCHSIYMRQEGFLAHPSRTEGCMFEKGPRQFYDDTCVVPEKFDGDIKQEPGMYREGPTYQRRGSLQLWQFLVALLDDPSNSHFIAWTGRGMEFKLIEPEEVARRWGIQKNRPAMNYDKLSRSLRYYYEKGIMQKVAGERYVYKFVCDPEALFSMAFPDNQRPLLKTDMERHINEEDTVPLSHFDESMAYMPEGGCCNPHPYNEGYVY
# How it was run: as §1
# ERF = molecular target: T6, ERF (Homo sapiens, UniProt P50548 1-548); details: protein: recombinant; tags: N-terminal GST; dsDNA, one strand shown
# T6 sequence: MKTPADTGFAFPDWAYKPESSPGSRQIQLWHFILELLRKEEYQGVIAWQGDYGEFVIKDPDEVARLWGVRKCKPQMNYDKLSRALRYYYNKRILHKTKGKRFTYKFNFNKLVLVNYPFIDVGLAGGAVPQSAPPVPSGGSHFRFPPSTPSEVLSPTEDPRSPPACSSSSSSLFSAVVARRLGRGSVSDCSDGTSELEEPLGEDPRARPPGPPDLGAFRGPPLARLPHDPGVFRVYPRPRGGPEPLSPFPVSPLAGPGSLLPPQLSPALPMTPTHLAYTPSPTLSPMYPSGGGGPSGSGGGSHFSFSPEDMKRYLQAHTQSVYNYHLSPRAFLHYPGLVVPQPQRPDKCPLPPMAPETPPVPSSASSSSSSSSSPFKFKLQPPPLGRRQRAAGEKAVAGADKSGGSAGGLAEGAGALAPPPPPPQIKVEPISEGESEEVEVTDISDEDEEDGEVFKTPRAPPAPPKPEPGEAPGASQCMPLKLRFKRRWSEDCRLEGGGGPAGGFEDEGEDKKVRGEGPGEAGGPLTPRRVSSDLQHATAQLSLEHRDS
# How it was run: as §1
# ETV3L = molecular target: T7, ETV3L (Homo sapiens, UniProt Q6ZN32 1-361); details: protein: recombinant; tags: N-terminal GST; dsDNA, one strand shown
# T7 sequence: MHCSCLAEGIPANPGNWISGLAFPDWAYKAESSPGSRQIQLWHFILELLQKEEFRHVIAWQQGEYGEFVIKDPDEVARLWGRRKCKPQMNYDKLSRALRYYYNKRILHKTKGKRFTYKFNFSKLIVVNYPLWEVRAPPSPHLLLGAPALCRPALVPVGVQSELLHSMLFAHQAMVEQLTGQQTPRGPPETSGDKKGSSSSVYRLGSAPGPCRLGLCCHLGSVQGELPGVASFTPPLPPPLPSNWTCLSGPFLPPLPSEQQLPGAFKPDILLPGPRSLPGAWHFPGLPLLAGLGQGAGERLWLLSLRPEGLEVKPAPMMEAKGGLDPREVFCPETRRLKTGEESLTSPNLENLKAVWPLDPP
# How it was run: as §1
# ETS2 = molecular target: T8, ETS2 (Homo sapiens, UniProt P15036 1-469); details: protein: recombinant; tags: N-terminal GST; dsDNA, one strand shown
# T8 sequence: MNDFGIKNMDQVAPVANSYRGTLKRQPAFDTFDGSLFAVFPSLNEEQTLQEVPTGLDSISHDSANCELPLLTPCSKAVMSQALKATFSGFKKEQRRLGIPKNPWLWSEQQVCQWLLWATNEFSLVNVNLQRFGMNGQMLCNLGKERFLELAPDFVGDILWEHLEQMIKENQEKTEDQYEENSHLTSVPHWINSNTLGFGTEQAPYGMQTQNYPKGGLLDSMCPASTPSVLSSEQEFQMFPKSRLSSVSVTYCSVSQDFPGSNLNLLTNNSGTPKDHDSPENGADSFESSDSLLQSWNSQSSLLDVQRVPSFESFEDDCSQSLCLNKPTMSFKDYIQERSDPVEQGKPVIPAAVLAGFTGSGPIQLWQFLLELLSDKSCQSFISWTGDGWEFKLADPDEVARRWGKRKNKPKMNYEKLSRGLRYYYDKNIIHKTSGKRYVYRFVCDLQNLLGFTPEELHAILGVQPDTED
# How it was run: as §1
# SPDEF = molecular target: T9, SPDEF (Homo sapiens, UniProt O95238 1-335); details: protein: recombinant; tags: N-terminal GST; dsDNA, one strand shown
# T9 sequence: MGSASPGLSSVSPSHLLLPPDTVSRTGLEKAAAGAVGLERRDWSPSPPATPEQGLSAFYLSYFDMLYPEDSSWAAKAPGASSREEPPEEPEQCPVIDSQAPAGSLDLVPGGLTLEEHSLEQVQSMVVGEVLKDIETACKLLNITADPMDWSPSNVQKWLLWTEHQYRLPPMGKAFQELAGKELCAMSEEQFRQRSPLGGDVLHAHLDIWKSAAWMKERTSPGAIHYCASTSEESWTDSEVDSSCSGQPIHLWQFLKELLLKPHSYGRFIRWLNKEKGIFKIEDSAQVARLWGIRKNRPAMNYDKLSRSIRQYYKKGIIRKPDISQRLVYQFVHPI
# How it was run: as §1
# ETV7 = molecular target: T10, ETV7 (Homo sapiens, UniProt Q9Y603 1-341); details: protein: recombinant; tags: N-terminal GST; dsDNA, one strand shown
# T10 sequence: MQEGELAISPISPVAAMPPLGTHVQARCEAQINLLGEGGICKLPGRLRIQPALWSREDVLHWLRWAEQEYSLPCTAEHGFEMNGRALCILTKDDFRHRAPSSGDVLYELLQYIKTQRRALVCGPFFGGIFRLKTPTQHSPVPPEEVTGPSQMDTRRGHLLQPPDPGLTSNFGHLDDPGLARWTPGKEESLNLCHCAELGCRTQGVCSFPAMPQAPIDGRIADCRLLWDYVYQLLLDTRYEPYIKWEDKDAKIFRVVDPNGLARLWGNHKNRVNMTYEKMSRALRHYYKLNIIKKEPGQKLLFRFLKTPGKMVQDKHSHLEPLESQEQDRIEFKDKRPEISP
# How it was run: as §1
# ELF5 = molecular target: T11, ELF5 (Homo sapiens, UniProt Q9UKW6-2 1-255); details: protein: recombinant; tags: N-terminal GST; dsDNA, one strand shown
# T11 sequence: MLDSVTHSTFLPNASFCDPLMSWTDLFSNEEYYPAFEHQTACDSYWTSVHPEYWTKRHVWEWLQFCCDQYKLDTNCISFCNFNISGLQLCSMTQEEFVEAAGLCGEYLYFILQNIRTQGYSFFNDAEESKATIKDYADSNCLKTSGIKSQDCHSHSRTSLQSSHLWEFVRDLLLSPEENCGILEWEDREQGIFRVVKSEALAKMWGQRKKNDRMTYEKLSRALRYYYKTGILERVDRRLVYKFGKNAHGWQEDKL
# How it was run: as §1
# ETV3 = molecular target: T12, ETV3 (Homo sapiens, UniProt P41162-2 1-143); details: protein: recombinant; tags: N-terminal GST; dsDNA, one strand shown
# T12 sequence: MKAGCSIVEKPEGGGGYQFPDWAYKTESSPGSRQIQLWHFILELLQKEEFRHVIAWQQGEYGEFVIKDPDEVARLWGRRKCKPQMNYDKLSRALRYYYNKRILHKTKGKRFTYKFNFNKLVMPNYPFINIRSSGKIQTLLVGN
# How it was run: as §1
# ETV6 = ETV6 (Homo sapiens, UniProt P41212 1-452); details: protein: recombinant; tags: N-terminal GST; dsDNA, one strand shown
# Sequence of ETV6 (P41212 whole entry): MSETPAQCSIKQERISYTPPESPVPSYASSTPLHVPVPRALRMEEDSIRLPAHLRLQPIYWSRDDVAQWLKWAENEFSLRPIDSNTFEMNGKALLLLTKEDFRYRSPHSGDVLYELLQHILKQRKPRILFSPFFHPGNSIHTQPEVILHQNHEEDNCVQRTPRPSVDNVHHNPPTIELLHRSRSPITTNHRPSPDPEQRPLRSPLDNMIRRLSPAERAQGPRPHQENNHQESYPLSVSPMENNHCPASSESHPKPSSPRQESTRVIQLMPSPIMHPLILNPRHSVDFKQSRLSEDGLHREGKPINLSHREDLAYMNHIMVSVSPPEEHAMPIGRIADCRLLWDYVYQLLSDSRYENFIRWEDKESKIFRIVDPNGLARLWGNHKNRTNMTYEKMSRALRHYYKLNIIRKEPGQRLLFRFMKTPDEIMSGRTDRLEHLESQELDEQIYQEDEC
# How it was run: as §1
sequence,measurement,setting,value
AGTGCT,binding signal,FEV,"1.4 fold enrichment (6-mer frequency, TF over GST control)"
same,binding signal,ETV5,"1.4 fold enrichment (6-mer frequency, TF over GST control)"
same,binding signal,HSF1,"1.15 fold enrichment (6-mer frequency, TF over GST control)"
same,binding signal,SPIC,"1.67 fold enrichment (6-mer frequency, TF over GST control)"
same,binding signal,ELF4,"1.33 fold enrichment (6-mer frequency, TF over GST control)"
same,binding signal,ELK4,"1.37 fold enrichment (6-mer frequency, TF over GST control)"
same,binding signal,ETV2,"1.42 fold enrichment (6-mer frequency, TF over GST control)"
same,binding signal,ELF3,"1.02 fold enrichment (6-mer frequency, TF over GST control)"
same,binding signal,CRX,"1.16 fold enrichment (6-mer frequency, TF over GST control)"
same,binding signal,ETV1,"1.32 fold enrichment (6-mer frequency, TF over GST control)"
same,binding signal,ERF,"1.41 fold enrichment (6-mer frequency, TF over GST control)"
same,binding signal,ETV3L,"1.32 fold enrichment (6-mer frequency, TF over GST control)"
same,binding signal,ETS2,"1.46 fold enrichment (6-mer frequency, TF over GST control)"
same,binding signal,SPDEF,"1.33 fold enrichment (6-mer frequency, TF over GST control)"
same,binding signal,ETV7,"1.37 fold enrichment (6-mer frequency, TF over GST control)"
same,binding signal,ELF5,"1.48 fold enrichment (6-mer frequency, TF over GST control)"
same,binding signal,ETV3,"1.56 fold enrichment (6-mer frequency, TF over GST control)"
same,binding signal,ETV6,"1.52 fold enrichment (6-mer frequency, TF over GST control)"
